Measurements as given in PubChem BioAssay (EPA / NIEHS).
Records with an inconclusive call do not appear. Active and inactive are the calls of the source. Rule for the calls, unless noted: active = hit-call score of the fitted dose curve at least 0.9, where 1 is the maximum; inconclusive = response in the unintended direction; inactive = score below 0.9.

Experiments:
[1] = TOX21_p53_BLA_p2_viability: Viability Assessment in the Tox21 HCT-116 p53 Agonism Beta-lactamase Assay, Phase 2 (AID 2283591);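 note: compound exposure lasted 16 h at 37 °C; actives lower the ATP signal meaning cytotoxicity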
Method in brief: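 HCT116 p53-bla cells, 4000/well, dosed after 5 h plating (217-fold dilution of DMSO stocks) and incubated 16 h at 37C. Viability taken as cellular ATP by CellTiter-Glo luminescence after 30 min RT; signal loss marks cytotoxicity.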

[2] = TOX21_p53_BLA_p3_viability: Viability Assessment in the Tox21 HCT-116 p53 Agonism Beta-lactamase Assay, Phase 3 (AID 2283593);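 note: cells exposed to compound for 16 h before reading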
Method in brief: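 HCT116 cells, 4000/well, dosed 5 h after plating by pin transfer (217-fold dilution from DMSO stock) and incubated 16 h at 37C, 5% CO2. Viability read as ATP luminescence with CellTiter-Glo after 30 min at room temperature.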

[3] = biological target: Cellular tumor antigen p53 (Homo sapiens) (UniProt P04637); assay: TOX21_p53_BLA_p3_ratio: Tox21 HCT-116 p53 Agonism Beta-lactamase Assay, Ratio, Phase 3 (AID 2283596)
Sequence of Cellular tumor antigen p53 (Homo sapiens) (P04637 whole entry, looked up): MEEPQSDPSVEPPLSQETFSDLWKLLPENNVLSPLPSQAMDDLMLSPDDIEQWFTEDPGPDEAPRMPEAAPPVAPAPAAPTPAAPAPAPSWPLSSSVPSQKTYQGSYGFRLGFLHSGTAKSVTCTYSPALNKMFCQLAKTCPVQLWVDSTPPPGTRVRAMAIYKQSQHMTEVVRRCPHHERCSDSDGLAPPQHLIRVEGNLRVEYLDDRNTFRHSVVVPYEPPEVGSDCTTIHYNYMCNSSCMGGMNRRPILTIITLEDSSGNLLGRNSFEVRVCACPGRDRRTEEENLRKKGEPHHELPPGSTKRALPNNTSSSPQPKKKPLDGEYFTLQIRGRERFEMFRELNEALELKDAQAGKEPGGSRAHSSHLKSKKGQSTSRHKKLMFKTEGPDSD
Method in brief: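 Cells were seeded at 4000/well, rested 5 h at 37C, then dosed with DMSO compound solutions (217-fold dilution) for 16 h. CCF4-AM substrate was loaded for 2 h at room temperature, and the 460/530 nm emission ratio was fitted for gain of signal versus DMSO.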

[4] = TOX21_p53_BLA_p4_viability: Viability Assessment in the Tox21 HCT-116 p53 Agonism Beta-lactamase Assay, Phase 4 (AID 2283597);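 note: hits lower the luminescence signal meaning cytotoxicity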
Method in brief: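 Viability is taken as cellular ATP: after 16 h compound exposure of HCT116 cells and a 2 h room-temperature CCF4-AM substrate step, CellTiter-Glo reagent is added and luminescence is measured 30 min later.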

[5] = biological target: Cellular tumor antigen p53 (Homo sapiens) (UniProt P04637); assay: TOX21_p53_BLA_p5_ratio: Tox21 HCT-116 p53 Agonism Beta-lactamase Assay, Ratio, Phase 5 (AID 2283599)
Method in brief: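 HCT-116 p53-bla cells (4000/well) plated 5 h, dosed with compound (217-fold DMSO dilution) for 16 h at 37 C; CCF4-AM substrate 2 h at room temperature. Activity is the 460/530 nm emission ratio (405 nm excitation), fitted in gain-of-signal direction versus DMSO.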

[6] = TOX21_p53_BLA_p5_viability: Viability Assessment in the Tox21 HCT-116 p53 Agonism Beta-lactamase Assay, Phase 5 (AID 2283600)
Method in brief: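 Viability is taken from cellular ATP content, measured by luciferase luminescence in the same wells after the beta-lactamase ratio read. Cells are seeded at 4000 per well and exposed to DMSO-dissolved compounds, diluted 217-fold, for 16 h.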

[7] = biological target: Cellular tumor antigen p53 (Homo sapiens) (UniProt P04637); assay: TOX21_p53_BLA_p4_ratio: Tox21 HCT-116 p53 Agonism Beta-lactamase Assay, Ratio, Phase 4 (AID 2283601)
Method in brief: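 HCT-116 p53 beta-lactamase reporter cells (4000/well) preincubated 5 h, then compound (217-fold dilution of DMSO stock) for 16 h at 37C. CCF4-AM substrate added 2 h at room temperature; 460/530 nm emission ratio fitted upward versus DMSO.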

[8] = test system: Thyroperoxidase (TPO), gene 54314; assay: CCTE_Simmons_AUR_rTPO: CCTE's Amplex UltraRed Assay for Thyroperoxidase (TPO) Inhibition, Simmons Lab (AID 2283662);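 note: potency for loss of signal meaning inhibition of peroxidase activity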
Method in brief: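 Cell-free peroxidase activity assay using rat thyroid gland microsomes with excess H2O2 (300 uM) and 25 uM Amplex UltraRed. Compounds tested from 5 nM to 87.5 uM; fluorescence measured after 30 min at 37C, analysed relative to DMSO baseline.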

[9] = CCTE_Harrill_HTTr_Viability_MCF7: CCTE's 6-hour Cell Viability Assessment for the High-Throughput Transcriptomics (HTTr) Platform, in MCF-7 cells cultured in DMEM + 10% fetal bovine serum, Harrill Lab (AID 2284010; active = hit-call score of the fitted dose curve at least 0.9, where 1 is the maximum; inactive = score below 0.9)
Method in brief: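 Eight-point concentration series, six-hour exposure. Propidium iodide exclusion imaged to assess membrane integrity as a cytotoxicity readout; bidirectional fitting was done with DMSO as negative control and activity baseline.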

[10] = CCTE_Harrill_HTTr_Apoptosis_MCF7: CCTE's 6-hour Apoptosis Assessment for the High-Throughput Transcriptomics (HTTr) Platform, in MCF-7 cells cultured in DMEM + 10% fetal bovine serum, Harrill Lab (AID 2284011; active = hit-call score of the fitted dose curve at least 0.9, where 1 is the maximum; inactive = score below 0.9)
Method in brief: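 Cells are dosed with test chemicals at eight concentrations and imaged 6 hours later for caspase-3/7 activity using a green fluorogenic detection reagent. Activity is fitted in both directions against DMSO controls.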

[11] = CCTE_Harrill_HTTr_CellCount_MCF7: CCTE's Cell Proliferation Assessment for the High-Throughput Transcriptomics (HTTr) Platform, Harrill Lab (AID 2284012);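 note: count of Hoechst-stained nuclei per well by high-content imaging in MCF-7 cells; cells exposed to compound for six hours; intended direction is loss of nuclei count meaning fewer cells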
Method in brief: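 For this full-screen endpoint, MCF-7 cultures received eight compound dilutions for six hours. Well nuclei counts from Hoechst imaging were analyzed relative to DMSO.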

THRB (gene 7068) [12] = biological target: THRB (gene 7068) (UniProt P10828); assay: TOX21_TRB_BLA_Antagonist_Followup_ratio: Tox21 Thyroid Hormone Receptor beta Antagonism Beta-lactamase (BLA) Follow-Up Assay, Ratio (AID 2283958)
Sequence of THRB (gene 7068) (P10828 whole entry, looked up, the tested form may be a part): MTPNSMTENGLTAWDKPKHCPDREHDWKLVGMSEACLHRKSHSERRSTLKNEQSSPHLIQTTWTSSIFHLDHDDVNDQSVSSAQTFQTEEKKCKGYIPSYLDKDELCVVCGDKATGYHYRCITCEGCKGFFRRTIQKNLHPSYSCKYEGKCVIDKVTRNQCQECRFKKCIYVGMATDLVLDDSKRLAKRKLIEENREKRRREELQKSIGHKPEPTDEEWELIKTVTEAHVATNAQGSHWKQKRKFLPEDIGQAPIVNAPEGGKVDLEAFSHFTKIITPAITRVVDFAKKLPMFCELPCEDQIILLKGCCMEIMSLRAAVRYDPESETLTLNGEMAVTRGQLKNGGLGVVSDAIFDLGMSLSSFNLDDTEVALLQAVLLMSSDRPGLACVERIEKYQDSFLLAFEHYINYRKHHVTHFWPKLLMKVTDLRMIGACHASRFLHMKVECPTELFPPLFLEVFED
Method in brief: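 Using charcoal-stripped 2% FBS medium, human TRβ-LBD/GAL4 reporter HEK293T cells received test compounds for 18 h. The endpoint is the cleaved-to-uncleaved substrate ratio (460/530 nm).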

[13] = TOX21_TRB_BLA_Antagonist_Followup_viability: Viability Assessment in the Tox21 Thyroid Hormone Receptor beta Antagonism Beta-lactamase (BLA) Follow-Up Assay (AID 2283961)
Method in brief: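 Cytotoxicity is measured in parallel with the antagonist-mode TRβ beta-lactamase screen, using ATP-coupled luciferase luminescence. Engineered HEK293T cells are treated for 18 h with 11-point compound series in triplicate.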

THRB (gene 7068) [14] = biological target: THRB (gene 7068) (UniProt P10828); assay: TOX21_TRB_COA_Antagonist_Followup_ratio: Tox21 Thyroid Hormone Receptor beta Antagonism through Coactivator Recruitment Follow-Up Assay, Ratio (AID 2283967)
Method in brief: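 GST-TRb LBD 5.0 nM + 0.10% BSA, compound added; fluorescein-SRC-2 peptide 200 nM, Tb-anti-GST Ab 2 nM. TR-FRET, ex 340 / em 520:495 ratio. Norm: DMSO 0%, T3 100%.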

[15] = TOX21_TR_RXR_BLA_Antagonist_Followup_viability: Viability Assessment in the Tox21 Thyroid Hormone Receptor beta Retinoid X Receptor alpha (RXRa) Antagonism Beta-lactamase (BLA) Follow-Up Assay (AID 2283979)
Method in brief: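 RXRa-bla HEK293T cells (2,500/well, phenol red-free DMEM, 2% charcoal-stripped FBS) were attached 5 h, then exposed to compounds at 11 concentrations in triplicate for 16 h at 37C. Viability measured by CellTiter-Glo ATP luminescence, bidirectional fitting versus DMSO.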

Measured: AC50

COC(=O)C1=C(C)NC(C)=C(C(=O)OCCCN2CCC(c3ccccc3)(c3ccccc3)CC2)C1c1cccc([N+](=O)[O-])c1 (stereo unspecified)
active: [1] 32.9 µM | [2] 36 µM | [3] 36.8 µM | [4] 28.8 µM | [5] 43.6 µM | [6] 37.4 µM | [7] 42.8 µM

O=C(NCC1CCCCN1)c1cc(OCC(F)(F)F)ccc1OCC(F)(F)F (stereo unspecified)
inactive: [1] | [2] | [3] | [4] | [5] | [6] | [7]

CCc1ncnc2cc(OC)c(OC)cc12
inactive: [1] | [2] | [3] | [4] | [5] | [6] | [7]

OC[C@@H](O)[C@@H](O)CO
inactive: [1] | [2] | [3] | [4] | [5] | [6] | [7]

C=CC1=C(C(=O)O)N2C(=O)[C@@H](NC(=O)/C(=N\O)c3csc(N)n3)[C@H]2SC1 (stereo in doubt)
inactive: [1] | [2] | [3] | [4] | [5] | [6] | [7]

CCOC(=O)[C@H](CCc1ccccc1)N[C@@H](C)C(=O)N1[C@H](C(=O)O)C[C@H]2CCCC[C@@H]21
inactive: [1] | [2] | [3] | [4] | [5] | [6] | [7]

O=C(O)c1cc(O)c(O)c(O)c1
inactive: [1] | [2] | [3] | [4] | [5] | [6] | [7]

CC1CCCNC1 (stereo unspecified)
inactive: [1] | [2] | [3] | [4] | [5] | [6] | [7]

NS(=O)(=O)c1cc(C2(O)NC(=O)c3ccccc32)ccc1Cl (stereo unspecified)
inactive: [1] | [2] | [3] | [4] | [5] | [6] | [7]

Cc1c(N(C)CS(=O)(=O)O)c(=O)n(-c2ccccc2)n1C
active: [8] 8.64 µM
not listed: THRB (gene 7068) [12] | [13] | THRB (gene 7068) [14] | [15]
inactive: all other assays above

O=S(=O)(O)c1ccc2c(N=Nc3ccc(S(=O)(=O)O)c4ccccc34)c(O)c(S(=O)(=O)O)cc2c1
inactive: [1] | [2] | [3] | [4] | [5] | [6] | [7]

CC(C)C(=O)OCC(=O)[C@@]12O[C@H](C3CCCCC3)O[C@@H]1C[C@H]1[C@@H]3CCC4=CC(=O)C=C[C@]4(C)[C@H]3[C@@H](O)C[C@@]12C
inactive: [1] | [2] | [3] | [4] | [5] | [6]

C[C@@H]1C[C@H]2[C@@H]3CCC4=CC(=O)C=C[C@]4(C)[C@@]3(Cl)[C@@H](O)C[C@]2(C)[C@@]1(OC(=O)c1ccco1)C(=O)CCl
not listed: [8] | [9] | [10] | [11]
inactive: all other assays above

CCN(CC)CCOc1ccc(C(O)(Cc2ccc(Cl)cc2)c2ccc(C)cc2)cc1 (stereo unspecified)
active: [1] 35.9 µM | [2] 23 µM | [4] 30.7 µM | [7] 43 µM
inactive: [3] | [5] | [6]

CC(=NO)C(C)=NO
inactive: [1] | [2] | [3] | [4] | [5] | [6] | [7]

Cc1nc(C)c(C)nc1C
not listed: [7] | [8] | THRB (gene 7068) [12] | [13] | THRB (gene 7068) [14] | [15]
inactive: all other assays above

CCN(O)CC
inactive: [1] | [2] | [3] | [4] | [5] | [6] | [7]

CC(=O)N1C[C@H](O)C[C@H]1C(=O)O
inactive: [1] | [2] | [3] | [4] | [5] | [6] | [7]

CC(C)OC(=O)OCOP(=O)(CO[C@H](C)Cn1cnc2c(N)ncnc21)OCOC(=O)OC(C)C
inactive: [1] | [2] | [3] | [4] | [5] | [6] | [7]

CNCc1ccccc1
inactive: [1] | [2] | [3] | [4] | [5] | [6] | [7]

Cc1c(C)c2c(c(C)c1OC(=O)CCC(=O)OCCO)CCC(C)(CCCC(C)CCCC(C)CCCC(C)C)O2 (stereo unspecified)
inactive: [1]
active: [2] 19.2 µM | [3] 37.3 µM | [4] 34.6 µM | [5] 16.2 µM | [6] 13.3 µM

OCC(S)CS (stereo unspecified)
active: [2] 29.5 µM | [3] 35.7 µM
inactive: [1] | [4] | [5] | [6] | [7]

C=C1CC2C3CCC4=CC(=O)C=C[C@]4(C)[C@@]3(F)[C@@H](O)C[C@]2(C)[C@@]1(O)C(=O)COC(C)=O (stereo partly specified)
inactive: [1] | [2] | [3] | [4] | [5] | [6] | [7]

CC(C)[N+](C)(C)CC(O)COc1cccc2ccccc12 (stereo unspecified)
inactive: [1] | [2] | [3] | [4] | [5] | [6] | [7]
